This note sets out measurements from PubChem BioAssay (NCATS).

Inconclusive results are not listed. The source made the active and inactive calls. Unless noted, calls come from the whole dose curve; as a rule, active = well fitted curve in the direction sought with a large enough effect; inconclusive = small, poorly fitted or top-dose-only effect, or another doubt; inactive = no such curve, though single readings can be large; an effect the other way counts as inactive or inconclusive. Bounds are passed on as bounds.

Experiment [1] deals with Lysosomal acid glucosylceramidase (Homo sapiens) (UniProt P04062). As to the kind of experiment: Glucocerebrosidase-p2 (AID 348; in the data active = potency below about 10 µM; note: potency is the fitted concentration of half-maximal effect). The note with it: purified GBA, blue fluorogenic substrate, 40 min. The method in brief: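 Compounds titrated from 0.6 nM upwards against 0.2 nM enzyme in pH 5.9 citric acid/KH2PO4, taurocholate, tween-20; blue fluorogenic substrate 80 uM, 40 min room temperature, stopped and read Ex 365/Em 440 for AC50.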
Sequence of Lysosomal acid glucosylceramidase (Homo sapiens) (P04062 whole entry, looked up): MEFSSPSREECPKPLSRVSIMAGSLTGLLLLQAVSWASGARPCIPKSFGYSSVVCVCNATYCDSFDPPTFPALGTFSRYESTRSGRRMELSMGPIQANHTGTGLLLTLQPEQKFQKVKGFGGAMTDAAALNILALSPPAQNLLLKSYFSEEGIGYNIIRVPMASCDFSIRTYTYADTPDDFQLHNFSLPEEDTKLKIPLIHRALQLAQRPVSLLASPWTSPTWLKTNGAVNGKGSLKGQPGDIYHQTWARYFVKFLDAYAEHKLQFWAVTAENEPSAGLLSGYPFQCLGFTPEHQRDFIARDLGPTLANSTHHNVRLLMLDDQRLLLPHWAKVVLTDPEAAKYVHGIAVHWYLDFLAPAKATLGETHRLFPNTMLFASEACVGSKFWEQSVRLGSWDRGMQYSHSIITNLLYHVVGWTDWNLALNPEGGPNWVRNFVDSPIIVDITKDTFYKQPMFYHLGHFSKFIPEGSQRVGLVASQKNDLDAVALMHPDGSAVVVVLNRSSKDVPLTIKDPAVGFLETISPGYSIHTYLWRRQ

Experiment [2] can be described thus: AP1 Signaling Pathway (AID 357; active = well fitted curve in either direction with a large enough effect, not every such curve was filed as active; note: % is set by controls: 0 for no effect and ±100 for the full control effect). The note with it: ME-180 AP-1-bla reporter, EGF-induced, beta-lactamase ratio, 5 h; at 7.69 µM (top of the series) unless noted. Put shortly: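 AP-1-bla ME-180 cells, Opti-MEM + 0.5% dialyzed FBS, plated overnight 37 °C. Cpd titration + EC50 EGF, 5 h 37 °C. CCF4 2.5 h RT; ex 405, em 460/530 ratio → %activity, AC50.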
Experiment [3] in a line: NFAT Signaling Pathway (AID 444; active = well fitted curve in either direction with a large enough effect, not every such curve was filed as active;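 note: carbachol stimulus at about its EC50 of 1 µM final; % is set by controls: 0 for no effect and ±100 for the full control effect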). The note with it: Jurkat NFAT-bla M1, carbachol, beta-lactamase ratio, 5 h; at 7.69 µM (top of the series) unless noted. The method in brief:
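Read-out: CCF4 FRET ratio (460 nm/530 nm) after 1 h RT dye loading, used for %activity and AC50 from titration series. Cells: Jurkat NFAT-β-lactamase/M1 line, treated with compound plus 1 uM carbachol for 5 h, 37 °C.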

Experiment [4] can be described thus: Stat Signaling Pathway (AID 446; active = well fitted curve in either direction with a large enough effect, not every such curve was filed as active;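 note: ME-180 cervical cancer cells given 40 pM IL-6 alongside compound; SIE-controlled beta-lactamase reporter measured as 460/530 nm FRET emission ratio; % is set by controls: 0 for no effect and ±100 for the full control effect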). The settings on record: ME-180 SIE beta-lactamase reporter, IL-6 stimulated, 5 h; at 7.69 µM (top of the series) unless noted. The method in brief:
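Reporter line: ME-180 cervical carcinoma, SIE-beta-lactamase. Treatment: compound with 40 pM IL-6, 5 hrs, 37 C, in low-serum OPTI-MEM with 10 mM HEPES pH 7.3. Detection: 460/530 nm fluorescence.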

In experiment [5] the target is Glucocorticoid receptor (Homo sapiens) (UniProt P04150). The experiment is described as follows: GR-GFP Redistribution (AID 450;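 active = compounds whose dose series gives a full or clear partial fitted curve of increased nuclear translocation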; note: potency is the fitted concentration of half-maximal effect). The note with it: U2OS GR-GFP nuclear translocation, laser cytometry, 2 h.
Sequence of Glucocorticoid receptor (Homo sapiens) (P04150 whole entry, looked up): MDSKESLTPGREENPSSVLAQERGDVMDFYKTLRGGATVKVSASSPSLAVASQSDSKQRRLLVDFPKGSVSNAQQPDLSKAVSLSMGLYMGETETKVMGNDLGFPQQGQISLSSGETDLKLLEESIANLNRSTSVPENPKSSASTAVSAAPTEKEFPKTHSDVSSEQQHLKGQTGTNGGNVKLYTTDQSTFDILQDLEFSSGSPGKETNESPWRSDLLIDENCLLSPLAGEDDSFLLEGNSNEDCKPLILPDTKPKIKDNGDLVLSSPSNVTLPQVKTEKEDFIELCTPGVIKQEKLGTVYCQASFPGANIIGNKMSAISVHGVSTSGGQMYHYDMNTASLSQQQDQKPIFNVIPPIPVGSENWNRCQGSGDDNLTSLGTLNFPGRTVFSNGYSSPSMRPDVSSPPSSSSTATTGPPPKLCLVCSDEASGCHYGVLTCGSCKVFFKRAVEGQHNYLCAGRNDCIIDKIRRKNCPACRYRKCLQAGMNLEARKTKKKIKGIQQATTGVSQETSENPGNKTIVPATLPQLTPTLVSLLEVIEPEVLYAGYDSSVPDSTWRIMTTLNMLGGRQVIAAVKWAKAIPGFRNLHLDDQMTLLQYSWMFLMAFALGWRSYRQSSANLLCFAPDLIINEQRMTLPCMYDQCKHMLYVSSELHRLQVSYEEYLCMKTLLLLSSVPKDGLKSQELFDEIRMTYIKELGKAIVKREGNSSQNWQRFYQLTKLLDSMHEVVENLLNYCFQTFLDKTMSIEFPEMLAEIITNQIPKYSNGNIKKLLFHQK
Experiment [6] has the same target. The experiment is described as follows: GR-EFC Redistribution (AID 451; calls by dose curve; note: potency is the fitted concentration of half-maximal effect). The note with it: CHO-K1 GR-EFC translocation, beta-gal luminescence, 2 h. Put shortly:
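Translocation of GR-ED fusion to nuclear EA restores b-gal, read by luminescence after 1 h room-temperature detection. Engineered CHO-K1 biosensor cells, 1,000/well, exposed 2 h at 37 C to titrations up to 46 uM final.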

In experiment [7] the target is Mitogen-activated protein kinase 10 (Mus musculus) (UniProt Q61831). The experiment is described as follows: JNK3 AlphaScreen Assay (AID 530; active = well fitted curve in either direction with a large enough effect, not every such curve was filed as active;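 note: kinase came from lysate of stimulated human HepG2 cells; signal reports phosphorylation of biotinylated GST-cJun 1-79 at Ser73 with 10 µM ATP; % is set by controls: 0 for no effect and ±100 for the full control effect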). The settings on record: JNK3 lysate, c-Jun phosphorylation; series mostly up to 57.1 µM. Put shortly: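 Room-temperature AlphaScreen kinase assay; pre-activated HepG2 lysate as JNK3 source, biotin-GST-cJun(1-79) substrate, 10 uM ATP, compound 15 min preincubation.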

Experiment [8] concerns the target 3',5'-cyclic-AMP phosphodiesterase 4B (Homo sapiens) (UniProt Q07343). The experiment is described as follows: qHTS Assay for Inhibitors of PDE-IV (AID 607; active = well fitted activation curve with a large enough effect in the main read-out, with a control signal flat, not every such curve was filed as active; note: % of control where 0% means no effect). The settings on record: HEK293 ACTOne CNG channel cells, membrane potential fluorescence; series mostly up to 22.9 µM. The method in brief:
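Cell-based read-out of cAMP via a modified cyclic nucleotide-gated channel and membrane potential dye (535/590 nm) in HEK293 cells expressing PDE4 endogenously. Compounds tested up to 22.9 uM final; 100 uM RO 20-1724 reference.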

The nature of experiment [9]: qHTS Assay for Lipid Storage Modulators (AID 1519; calls by dose curve). The note with it: Drosophila S3 cells, BODIPY lipid droplet/cell ratio, laser cytometry, cells loaded with oleic acid; for activity change, negative = inhibition: at 57.5 µM (top of the series). The method in brief:
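Cells seeded at 5,000 per well were treated with compounds over a concentration series and loaded with oleic acid (400 uM, as added). Lipid droplet fluorescence (488 nm excitation, 500-530 nm channel) was read by laser-scanning cytometry and normalized to 20 uM Triacsin C.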

The target in experiment [10] is Dual specificity protein kinase CLK4 (Homo sapiens) (UniProt Q9HAZ1). The experiment is described as follows: qHTS Assay for Inhibitors of CDC-like Kinase 4 (Kinase-Glo Assay) (AID 1770). Note: nearly all actives have a fitted effect of over 65% in size. Note: potency is the fitted concentration of half-maximal effect. The note with it: recombinant Clk4, Kinase-Glo ATP depletion luminescence; series mostly up to 66.7 µM. Put shortly: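 Substrate mix (RS peptide 100 uM, ATP 1 uM) dispensed, compound pinned in, then Clk4 added to 25 nM final. Incubated 4.5 h at RT; Kinase-Glo reagent added, luminescence read after 5 min.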
Sequence of Dual specificity protein kinase CLK4 (Homo sapiens) (Q9HAZ1 whole entry, looked up): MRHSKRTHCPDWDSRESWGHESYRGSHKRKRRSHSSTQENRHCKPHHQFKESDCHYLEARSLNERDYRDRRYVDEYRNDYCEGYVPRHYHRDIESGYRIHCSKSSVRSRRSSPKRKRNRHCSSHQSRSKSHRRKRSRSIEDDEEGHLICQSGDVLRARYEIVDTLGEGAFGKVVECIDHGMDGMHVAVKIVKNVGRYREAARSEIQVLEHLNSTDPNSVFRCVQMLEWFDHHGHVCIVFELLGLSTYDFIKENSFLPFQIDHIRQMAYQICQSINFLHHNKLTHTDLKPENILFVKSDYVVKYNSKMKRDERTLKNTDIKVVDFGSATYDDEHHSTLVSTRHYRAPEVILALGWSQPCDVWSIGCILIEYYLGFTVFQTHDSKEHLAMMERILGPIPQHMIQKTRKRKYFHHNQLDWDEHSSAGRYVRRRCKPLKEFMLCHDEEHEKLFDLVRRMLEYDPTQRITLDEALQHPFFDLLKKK

Experiment [11] has the same target. The experiment is described as follows: qHTS Assay for Inhibitors of CDC-like Kinase 4 (ADP-Glo Assay) (AID 1771). Note: nearly all actives have a fitted effect of over 70% in size. Note: potency is the fitted concentration of half-maximal effect. The note with it: recombinant CLK4, ADP-Glo luminescence; series mostly up to 80 µM. Put shortly: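 Clk4 (25 nM) was incubated 1 hr at room temperature with 100 uM RS repeat peptide and 1 uM ATP in buffer with 2 mM MgCl2, 0.5 mM EGTA, 2.5 mM DTT. ADP formed was quantified by ADP-Glo luminescence.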

The target is the same in experiment [12]. The experiment is described as follows: qHTS Assay for Inhibitors of CDC-like Kinase 4 (ADP-FP Assay) (AID 1795). Note: nearly all actives have a fitted effect of over 60% in size. Note: potency is the fitted concentration of half-maximal effect. The settings on record: Transcreener ADP fluorescence polarization; series mostly up to 50 µM. The method in brief:
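Clk4 6.25 nM; RS peptide 100 uM; ATP 1 uM; 25 mM Tris pH 7.5, 10 mM MgCl2; 1 h reaction. ADP detected via antibody/orange tracer FP displacement; TG003 positive control.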

Experiment [13] has as its target Ubiquitin carboxyl-terminal hydrolase 1 (Homo sapiens) (UniProt O94782). As to the kind of experiment: Inhibitors of USP1/UAF1: Pilot qHTS (AID 504865).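 Note: rhodamine fluorescence freed from ubiquitin-rhodamine substrate followed over time; top concentration of the series differs between compounds; % is set by controls: 0 for no effect and ±100 for the full control effect; nearly all actives have a fitted effect of over 35% in size.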 The settings on record: purified USP1/UAF1, Ub-rhodamine cleavage fluorescence; series mostly up to 54.9 µM. The method in brief:
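In 50mM HEPES pH 7.8 containing 0.5mM EDTA, 1mM TCEP, 0.1 mg/ml BSA and 0.01% Tween-20, 1nM USP1/UAF1 is exposed to compound for 15 min, then Ub-Rho (150nM final) is added and fluorescence is read over time.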

In experiment [14] the target is Cytochrome P450 1A2 (Homo sapiens) (UniProt P05177). As to the kind of experiment: p450-cyp1a2 (AID 410; calls by dose curve; note: potency is the fitted concentration of half-maximal effect). The settings on record: recombinant CYP1A2, luciferin-ME demethylation, luminescence; series mostly up to 57 µM. Put shortly: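 Human CYP1A2 (20nM) demethylated Luciferin-ME at its Km (100uM) in 100mM KPO4. After 10 min compound preincubation, NADPH regeneration ran the reaction 60 min at room temperature. Luciferin was read by luminescence, normalized to 57 uM furafylline.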
Sequence of Cytochrome P450 1A2 (Homo sapiens) (P05177 whole entry, looked up): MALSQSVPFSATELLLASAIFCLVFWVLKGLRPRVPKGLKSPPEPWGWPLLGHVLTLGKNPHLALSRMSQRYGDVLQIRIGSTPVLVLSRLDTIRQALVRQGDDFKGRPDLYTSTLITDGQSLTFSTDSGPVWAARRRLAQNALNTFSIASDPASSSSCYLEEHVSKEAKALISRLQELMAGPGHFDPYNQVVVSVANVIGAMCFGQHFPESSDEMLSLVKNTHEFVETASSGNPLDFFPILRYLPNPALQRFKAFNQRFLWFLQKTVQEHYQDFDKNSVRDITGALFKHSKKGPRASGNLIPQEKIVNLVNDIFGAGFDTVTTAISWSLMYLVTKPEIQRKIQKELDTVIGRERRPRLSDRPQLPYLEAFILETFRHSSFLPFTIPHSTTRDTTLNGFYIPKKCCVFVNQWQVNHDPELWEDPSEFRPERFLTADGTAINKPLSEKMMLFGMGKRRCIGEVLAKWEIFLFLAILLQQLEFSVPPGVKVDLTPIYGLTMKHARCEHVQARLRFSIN

Experiment [15] has as its target Cytochrome P450 3A4 (Homo sapiens) (UniProt P08684). The experiment is described as follows: qHTS Assay for Activators of Cytochrome P450 3A4 (AID 885). Note: nearly all actives have a fitted effect of over 65% in size. The note with it: recombinant CYP3A4, Luciferin-PPXE luminescence, 60 min; series mostly up to 57.1 µM. Put shortly: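 Signal was normalized against complete inhibition by 57 uM ketoconazole. The reaction used 20nM CYP3A4 with 25uM Luciferin-PPXE, 10-min compound preincubation and a 60-min NADPH-supported step at RT.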

The target is the same in experiment [16]. The experiment is described as follows: qHTS Assay for Inhibitors and Substrates of Cytochrome P450 3A4 (AID 884). Note: potency is the fitted concentration of half-maximal effect; nearly all actives have a fitted effect of over 50% in size. The settings on record: recombinant CYP3A4, Luciferin-PPXE luminescence; series mostly up to 57.1 µM. Put shortly: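 20 nM human CYP3A4 with 25 uM Luciferin-PPXE (at KM) in 200 mM KPO4, preincubated 10 min with compound; NADPH regeneration started a 60 min RT reaction. Luciferin detected by luminescence, normalized to 57 uM ketoconazole as full inhibition.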

Where [17] appears, read: measured here: cell count channel max response.
Where [18] appears, read: measured here: lipid channel max response.

Sequence of Cytochrome P450 3A4 (Homo sapiens) (P08684 whole entry, looked up): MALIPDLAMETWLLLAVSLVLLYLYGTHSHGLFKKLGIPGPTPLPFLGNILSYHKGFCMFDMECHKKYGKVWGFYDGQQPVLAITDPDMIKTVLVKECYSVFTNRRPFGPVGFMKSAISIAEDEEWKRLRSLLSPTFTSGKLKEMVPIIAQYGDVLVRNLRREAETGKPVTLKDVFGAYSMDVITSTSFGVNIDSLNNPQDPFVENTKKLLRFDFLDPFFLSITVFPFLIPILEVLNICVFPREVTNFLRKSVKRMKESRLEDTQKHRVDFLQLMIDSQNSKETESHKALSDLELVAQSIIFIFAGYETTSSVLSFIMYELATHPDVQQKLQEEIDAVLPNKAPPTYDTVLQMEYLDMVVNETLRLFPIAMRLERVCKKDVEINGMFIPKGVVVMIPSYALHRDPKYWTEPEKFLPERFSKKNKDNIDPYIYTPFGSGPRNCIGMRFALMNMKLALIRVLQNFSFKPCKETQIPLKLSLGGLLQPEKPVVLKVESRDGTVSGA
Sequence of 3',5'-cyclic-AMP phosphodiesterase 4B (Homo sapiens) (Q07343 whole entry, looked up): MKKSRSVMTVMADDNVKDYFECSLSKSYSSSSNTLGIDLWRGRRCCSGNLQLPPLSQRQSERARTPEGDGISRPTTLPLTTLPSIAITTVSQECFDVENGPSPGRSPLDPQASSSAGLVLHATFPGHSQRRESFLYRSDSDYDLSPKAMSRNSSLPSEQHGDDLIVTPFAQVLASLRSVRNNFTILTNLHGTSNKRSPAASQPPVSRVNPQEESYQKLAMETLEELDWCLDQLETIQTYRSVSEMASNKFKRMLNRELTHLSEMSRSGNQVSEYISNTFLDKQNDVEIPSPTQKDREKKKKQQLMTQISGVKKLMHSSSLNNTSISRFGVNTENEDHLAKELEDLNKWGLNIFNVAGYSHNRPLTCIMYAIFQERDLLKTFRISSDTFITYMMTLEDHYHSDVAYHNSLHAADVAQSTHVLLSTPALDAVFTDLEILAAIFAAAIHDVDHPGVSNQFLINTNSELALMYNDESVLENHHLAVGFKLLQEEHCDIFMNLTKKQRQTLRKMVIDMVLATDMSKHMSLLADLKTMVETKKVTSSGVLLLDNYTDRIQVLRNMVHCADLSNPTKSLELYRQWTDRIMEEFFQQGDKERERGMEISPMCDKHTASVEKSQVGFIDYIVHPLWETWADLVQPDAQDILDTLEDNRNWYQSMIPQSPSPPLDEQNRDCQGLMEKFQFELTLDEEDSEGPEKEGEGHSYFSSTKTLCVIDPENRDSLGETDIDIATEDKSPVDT
Sequence of Ubiquitin carboxyl-terminal hydrolase 1 (Homo sapiens) (O94782 whole entry, looked up): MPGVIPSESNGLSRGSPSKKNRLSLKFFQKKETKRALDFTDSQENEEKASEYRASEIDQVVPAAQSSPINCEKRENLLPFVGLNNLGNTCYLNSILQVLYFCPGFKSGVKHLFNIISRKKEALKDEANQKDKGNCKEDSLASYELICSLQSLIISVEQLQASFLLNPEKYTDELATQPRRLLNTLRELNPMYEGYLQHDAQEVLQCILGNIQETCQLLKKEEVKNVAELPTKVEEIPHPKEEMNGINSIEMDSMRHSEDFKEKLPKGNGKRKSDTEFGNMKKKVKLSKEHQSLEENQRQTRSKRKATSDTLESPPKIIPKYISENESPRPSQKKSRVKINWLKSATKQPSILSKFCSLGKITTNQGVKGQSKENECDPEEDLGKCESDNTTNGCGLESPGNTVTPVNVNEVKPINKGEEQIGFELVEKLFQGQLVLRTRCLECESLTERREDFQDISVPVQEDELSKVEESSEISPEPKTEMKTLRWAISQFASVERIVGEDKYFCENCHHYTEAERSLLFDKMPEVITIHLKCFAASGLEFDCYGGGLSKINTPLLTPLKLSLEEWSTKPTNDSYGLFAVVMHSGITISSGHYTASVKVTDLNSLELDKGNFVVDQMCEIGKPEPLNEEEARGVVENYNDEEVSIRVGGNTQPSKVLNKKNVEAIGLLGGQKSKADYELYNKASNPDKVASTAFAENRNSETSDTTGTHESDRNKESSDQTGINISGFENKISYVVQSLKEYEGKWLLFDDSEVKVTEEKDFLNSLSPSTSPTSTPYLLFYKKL

Take `Cn1c(=O)c(-c2ccc(F)cc2)nc2cnc(OCc3ccccc3)nc21`: the Potency is > 11.4 µM (inactive) in experiment [1], > 9.22 µM (inactive) in [5] and > 46 µM (inactive) in experiment [6]. Moreover, the figures for the activity change, negative = inhibition in experiment [2], in [3] and in experiment [9] were 14.6% (inactive), 19.9% (inactive) and 5.66% (inactive), respectively. Further, the activity, negative = inhibition in experiment [4] was -11.9% (inactive). Besides, the Potency result in experiment [7], in experiment [8], in experiment [10], in experiment [11], in [12] and in experiment [13] was “inactive” each time. For the same compound, the figures for the max response in [9] (setting [17]) and in experiment [9] (setting [18]) were 7.28% and 10.2%, respectively.
For the compound `COc1ccc(-c2nc3cnc(OC)nc3n(-c3ccc(OC)cc3)c2=O)cc1`, the Potency in [1] was > 11.4 µM (inactive); in experiment [14], 0.316 µM (active); in [6], > 46 µM (inactive). The values for the activity change, negative = inhibition in experiment [2], in experiment [3] and in experiment [9] were -4.28% (inactive), 5.9% (inactive) and -15.7% (inactive), respectively. Besides, the activity, negative = inhibition in experiment [4] was -4.51% (inactive). Further, the Potency entry in [7], in experiment [8], in experiment [15], in experiment [10], in [11] and in experiment [12] was “inactive” in each case. Further, the Potency entry in experiment [13] is “inactive”. Further, the max response in experiment [9] (setting [17]) turned out to be 29.3%; in experiment [9] (setting [18]) it was 4.55%.
`COc1ccccc1CNc1ncnc2ccc(-c3ccccc3OC)cc12`: the Potency is > 11.4 µM (inactive) in experiment [1]; 1 µM (active) in [14]; > 46 µM (inactive) in experiment [5]; > 46 µM (inactive) in experiment [6]; 6.31 µM (active) in experiment [16]; 4.47 µM (active) in [10]. For the same compound, the Potency in experiment [11] is 4.47 µM (active); in experiment [12] it was 1.58 µM (active). Besides, the activity change, negative = inhibition in experiment [2] was -19.9% (inactive); in [9] it was -20% (inactive). Further, the Potency result in [7], in experiment [15] and in [13] was “inactive” each time. Moreover, the values for the max response in [9] (setting [17]) and in experiment [9] (setting [18]) were -10.4% and -24.8%, respectively.
`COCCn1c(=O)c(C)nc2cnc(Oc3cccc(Cl)c3)nc21`: the Potency is > 11.4 µM (inactive) in experiment [1], 12.6 µM (active) in experiment [14], > 9.22 µM (inactive) in experiment [5] and > 46 µM (inactive) in [6]. For the same compound, the activity change, negative = inhibition in [2] is -12% (inactive); in experiment [3], 10.5% (inactive); in [9], 4.18% (inactive). The activity, negative = inhibition in experiment [4] is -4.78% (inactive). Besides, the Potency entry in experiment [7], in experiment [15], in experiment [10], in experiment [11], in [12] and in [13] was “inactive” in each case. Besides, the max response in experiment [9] (setting [17]) was determined as 15.1%; in experiment [9] (setting [18]), 17.8%.
Turning to `CN(C)Cc1ccccc1-c1cc(NCc2cccs2)ncn1`, the Potency in experiment [1] was > 11.4 µM (inactive); in [14], 25.1 µM (active); in experiment [5], > 46 µM (inactive); in [6] it was > 46 µM (inactive). In addition, the activity change, negative = inhibition in experiment [2] was 9.46% (inactive); in experiment [9], 3.12% (inactive). Also, in experiment [4], the activity, negative = inhibition is 1.42% (inactive). Besides, the Potency result in experiment [7], in [8], in experiment [15], in experiment [10], in experiment [11] and in experiment [12] was “inactive” in each case. For the same compound, the Potency result in [13] is “inactive”. Further, the figures for the max response in experiment [9] (setting [17]) and in experiment [9] (setting [18]) were 23.4% and 25.3%, respectively.
